Measured values from PubChem BioAssay AID485290 (National Center for Advancing Translational Sciences (NCATS), 2010).
“And” between values parts separate entries of the source, which are not always exact repeats. Equal entries are not always repeated. About 990 (0.28%) of roughly 350,000 compounds were called active. Inconclusive results (about 2%) are left out. Calls come from the whole dose curve; as a rule, active = well fitted inhibition curve with a large enough effect; inconclusive = small, poorly fitted or top-dose-only effect; inactive = no such curve, though single readings can be large or run the other way. The sample as a whole holds a higher share of actives than the screen did. Where a structure was tested more than once in an assay, its records may differ in their call.

The molecules below were run against Tyrosyl-DNA phosphodiesterase 1 (Homo sapiens) (UniProt Q9NUW8) (assay: qHTS Assay for Inhibitors of Tyrosyl-DNA Phosphodiesterase (TDP1)). Details: recombinant TDP1, AlphaScreen DNA substrate cleavage; series mostly up to 130 µM; activity change, negative = inhibition: at the top concentration.
Text: NIH Molecular Libraries Probe Production Network [MLPCN]
NIH Chemical Genomics Center [NCGC]
Assay Provider: Yves Pommier and Christophe Marchand, National Cancer Institute
Assay Title: qHTS Assay for Inhibitors of Tyrosyl-DNA Phosphodiesterase (TDP1); note: nearly all actives have a fitted effect of over 40% in size
Human tyrosyl-DNA phosphodiesterase I (Tdp1) is a rational anticancer target because this enzyme is involved in the repair of DNA lesions created by the trapping of human DNA topoisomerase I (Top1) following treatment by anticancer agents such as camptothecins. Recombinant Tdp1 was expressed and purified from E. coli in the laboratory (Anthony et al, Nucleic Acids Research, 2007, Vol. 35, 4474-4484). A Tdp1 DNA substrate bearing a 5' biotin and a 3' phospho-tyrosine was obtained by custom synthesis. This oligonucleotidic DNA substrate was subsequently coupled to a fluorescein isothiocyanate (FITC) group via the free amino group present on the phospho-tyrosine. Tdp1 was screened against the NCGC small molecule library using the AlphaScreen (AS) detection method in which a streptavidin donor AS bead is bound at the 5' end and an anti-FITC AS acceptor bead is bound at the 3' end of the DNA oligonucleotidic substrate. In the presence of Tdp1, the enzyme cleaves the tyrosine-FITC group, leaving a 3' end phosphate on the DNA substrate. This cleavage reaction results in a loss of signal in AS.
[1] 3 ul of buffer is dispensed in columns 3 & 4 as negative control (no enzyme and maximum signal),
[2] 3 ul of enzyme (1 nM final) is dispensed in columns 1,2, 5-48,
[3] 1 ul of substrate (15 nM final) is dispensed throughout the plate,
[4] 1 ul of AS donor/acceptor bead mix (10 ug/ml final) is dispensed throughout the plate
3 ul of Tdp1 enzyme is dispensed to 1536-well Kalypsys black solid bottom plates. Compounds and controls (23 nl) are transferred via Kalypsys Pin Tool. The plates are incubated for 15 min at room temperature, and then 1 ul of substrate is added to start the reaction. After 5 min incubation at room temperature, 1 ul of AS donor/acceptor bead mix is added and the plates are further incubated for 10 min at room temperature. The detection is then performed on a PerkinElmer Envision reader.
% is set by controls: 0 for no effect and ±100 for the full control effect; potency is the fitted concentration of half-maximal effect.

Sequence of Tyrosyl-DNA phosphodiesterase 1 (Homo sapiens) (Q9NUW8 whole entry, looked up): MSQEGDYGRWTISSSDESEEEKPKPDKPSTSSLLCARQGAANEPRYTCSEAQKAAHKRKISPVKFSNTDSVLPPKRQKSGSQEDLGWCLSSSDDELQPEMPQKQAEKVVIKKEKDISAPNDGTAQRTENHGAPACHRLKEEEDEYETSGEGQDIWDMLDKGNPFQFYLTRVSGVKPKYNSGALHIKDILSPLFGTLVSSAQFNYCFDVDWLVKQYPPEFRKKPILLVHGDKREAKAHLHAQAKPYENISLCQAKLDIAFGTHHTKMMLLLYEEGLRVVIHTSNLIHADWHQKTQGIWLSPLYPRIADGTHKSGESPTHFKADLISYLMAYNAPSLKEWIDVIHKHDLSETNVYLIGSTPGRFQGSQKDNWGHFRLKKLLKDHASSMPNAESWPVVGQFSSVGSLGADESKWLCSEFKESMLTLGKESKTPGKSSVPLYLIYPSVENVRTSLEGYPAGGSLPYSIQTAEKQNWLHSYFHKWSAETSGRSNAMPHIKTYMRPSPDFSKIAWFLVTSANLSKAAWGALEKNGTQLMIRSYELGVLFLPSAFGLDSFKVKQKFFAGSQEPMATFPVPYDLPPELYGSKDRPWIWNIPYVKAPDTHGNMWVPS

Activity change, negative = inhibition, inactive:
Cc1ccc(-n2ncc3c(NCCCn4ccnc4)ncnc32)cc1Cl 13%, COc1ccc(NC(=O)CCN2C(=O)/C(=C/c3ccc4c(c3)OCO4)SC2=S)cc1 2.5%, CCCC(=O)N1CCN(c2nc3c(OC)ccc(C)c3s2)CC1 0%, Cc1nn(-c2ccc(N3CCCCC3)nn2)c(C)c1CCC(=O)NCc1ccc(F)cc1 0.649%, OC[C@@H]1O[C@H](n2cnc3c(SCc4ccccc4)ncnc32)[C@H](O)[C@H]1O 3.08%, CCOC(=O)Cn1c(=O)n(-c2ccccc2OC)c2nc(-c3cccc(F)c3)nc(C(N)=O)c21 7.69%, CCN(CC)c1nc(C#N)nc(OC)n1 -0.0347%, Cc1cc(C)c2oc(-c3cccc(NC(=O)c4cccc(F)c4)c3C)nc2c1 5.81%, Cc1cnc(NC(=O)CSc2nnc(C)s2)s1 4.02%, O=C(Nc1nnc(-c2ccc(Cl)cc2)o1)c1ccccc1Br 9.8%, O=C(CCCCCNC(=O)c1ccccc1)N/N=C/c1ccccc1 0%, O=Cc1ccc(OCc2cn3ccccc3n2)cc1 -7.14%, CCCCNC(=O)Cn1c(SCc2cccc(Cl)c2)nc2ccncc21 0.301%, O=C(OCC#CCSc1nnc(-c2ccco2)o1)c1ccc(F)cc1 -3.06%, Oc1c(C(c2ccc(F)cc2)N2CCN(Cc3ccccc3)CC2)sc2nc(-c3ccco3)nn12 (centres undefined) 2.6%, COc1cccc(OC2=NS(=O)(=O)c3ccccc32)c1 2.37%, O=C(CNC(=O)c1ccc(Cl)cc1Cl)OC(C(=O)Nc1cc(C(F)(F)F)ccc1Cl)c1ccccc1 (centres undefined) 0.0717%, O=C(Nc1ccc(F)cc1F)c1ccc2c(=O)n3c(nc2c1)CCCCC3 0%, COC(=O)c1ccccc1NC(=O)c1ccc2c(=O)n3c(nc2c1)CCCCC3 5.06%, COC(=O)c1ccccc1NC(=O)c1ccc(C#N)cc1 -0.089%, CN(C)Cc1cn(-c2ccccc2)nc1-c1ccccc1 0.719%, COC(=O)c1ccc(NC(=O)CSc2n[nH]c(-c3ccccc3)n2)cc1 8.11%, N#Cc1nc(Nc2cccc(Cl)c2)nc(NC2CCCC2)n1 -2.17%, CCn1c(COc2ccccc2)nnc1SCC(=O)NCc1ccco1 -2.53%, Cc1noc(C)c1-c1ccc2ncnc(NCc3ccc(F)c(F)c3)c2c1 0.294%, CCCNC(=O)CN(Cc1ccccc1F)S(=O)(=O)c1ccc(C)cc1 0%, CC(C)c1ccc(NC(=O)c2ccc(Cn3nc(N4CCN(c5ccccc5)CC4)ccc3=O)o2)cc1 0%, COc1ccc(/C=C2\SC(=S)N(CCC(=O)Nc3ccccn3)C2=O)cc1OC 5.5% [at 0.0935 µM], Cc1ccc(C)c(N2C(=O)N(Cc3c(F)cccc3Cl)c3ccccc3S2(=O)=O)c1 1.47%, COc1ccc(C2Nc3ccccc3C(=O)N2Cc2ccc(CNC(=O)CO)cc2)cc1COc1ccc(NC(C)=O)cc1 (centres undefined) -19.1%, NC(=O)C1CCN(C(=O)c2cccc(NC(=O)c3nsc4ccccc34)c2)CC1 2.7%, COc1ccc(C(=O)Nc2ccc(-n3nncc3-c3ccccc3)cc2)cc1OC 10.4%, COc1ccc(N2C(=O)CSC23C(=O)N(Cc2cccc(F)c2)c2ccccc23)cc1Cl (centres undefined) 5.63%, COc1ccc(C(=O)CSc2c(C(C)C)cnc3c2c(=O)n(C)c(=O)n3C)cc1 5.41%, CC1CC(C)CN(c2oc(-c3ccc(OCc4ccc(Cl)cc4)cc3)nc2C#N)C1 (centres undefined) 5.48%, COc1cccc(Cn2c(SCc3ccc(C(=O)N4CCC(C)CC4)cc3)nc3ccncc32)c1 5.06%, Cc1ccc2nc(-c3ccncc3)cc(C(=O)Nc3ccc4c(c3)OCCO4)c2c1 -8.22%, O=[N+]([O-])c1ccc(S(=O)(=O)N2CCN(c3nc(-c4ccccc4)nc4ccccc34)CC2)cc1 2.79%, Cc1ccc(NC(=O)CSc2nc(CSc3ccc(C)cc3)cc(=O)[nH]2)cc1 0%, Cc1ccc(-c2nc3ccccn3c2Nc2ccc(F)cc2)o1 4.27%, COc1ccc(-c2c3c(=O)n(C)c(=O)n(C)c3c3c(C)nc4ccccc4n23)cc1 2.12%, CN(CCOc1ccccc1)C(=O)c1cc(COc2c(F)cccc2F)on1 -0.184%, Cc1cccc(Nc2nc(-c3ccccc3)cs2)n1 8%, N#Cc1nc(Nc2cc(F)cc(Cl)c2)nc(NC2CCCC2)n1 -1.72%, COc1ccc(C(=O)NCc2cn3ccccc3n2)cc1 4.76%, Cc1cccc(NC(=O)CN2C(=O)c3ccccc3C2=O)c1C 3.47%, O=C(Nc1ccc2nc(SCCOc3ccccc3Cl)sc2c1)c1ccco1 -0.521%, Cc1nnc(SCC2=C(C(=O)O)N3C(=O)C(NC(=O)Cn4nc(C)c(Cl)c4C)C3SC2)s1 (centres undefined) 0%, C=CCNC(=O)c1ccc2nc(-c3ccco3)c(-c3ccco3)nc2c1 -9.19%, O=C(COC(=O)c1cccs1)NCc1cccs1 -0.673%, COc1ccc(OC)c(CNC(=O)CCc2nc(-c3cccs3)no2)c1 0%, O=C(CCNC(=O)c1ccccc1Cl)NN=Cc1ccco1 -19.3%, COc1cccc(C2c3c(ncn(-c4cccc(Br)c4)c3=N)Oc3ccc4ccccc4c32)c1 (centres undefined) 3.6%, Cc1ccc(C2C=C(c3ccc(Cl)cc3)Nc3nc(NC(=O)CCC(=O)O)nn32)cc1 (centres undefined) 6.98%, CN1C(=O)/C(=C\c2ccc(-c3ccccc3)o2)SC1=S 8.48%, Cc1nn2c(=O)cc(COC(=O)c3cccc(NC(=O)COc4ccccc4Cl)c3)nc2s1 -1.25%, Fc1ccccc1Oc1ncnc2c1oc1ccccc12 -2.45%, Cc1ccccc1NC(=O)CSc1nc2ccc(Nc3nc(N4CCOCC4)nc(N4CCOCC4)n3)cc2s1 2.22%, Brc1nc2ncnc(NCc3ccco3)c2[nH]1 1.07%, COC(=O)c1ccccc1S(=O)(=O)Nc1ccc(OC)cc1 4.45%, CCOC(=O)c1ccc(NC(=O)c2c(NCc3cccs3)sc3c2CCCC3)cc1 9.48%, Cc1nn(C)cc1N1C(=O)c2cccc3c(N)ccc(c23)C1=O 3.53%, COc1ccc(S(=O)(=O)NCC(c2ccc(N(C)C)cc2)N2CCc3ccccc32)cc1OC (centres undefined) 13.8%, CC1CCCN(C(=O)c2cc(-c3ccco3)nc3ccccc23)C1 (centres undefined) -2.87% [at 56.1 µM], CCc1ccc(NC(=O)CN2CCSc3ccc(S(=O)(=O)N4CCCC4)cc32)cc1 8.88%, CCCCNc1ccc(-c2nc(-c3ccncc3)no2)cc1[N+](=O)[O-] 0%, Cc1ccc(CCC(=O)Nc2ncc(Cc3cc(Cl)ccc3Cl)s2)o1 2.56%, CCC(=O)Nc1cccc(-c2nc3cc(C)ccc3o2)c1 5.69%, CC(C)c1ccc(C2CC(=O)N3CN(C4CCCCC4)CSC3=C2C#N)cc1 (centres undefined) 4.65%, Oc1ccc(Br)cc1C1C=C(c2ccc3c(c2)OCO3)NC(c2ccc(Cl)cc2)N1 (centres undefined) 2.78%, O=C(Nc1nc(-c2cccnc2)cs1)c1ccccc1F -1.15%, COC(=O)Cc1ccc(N(Cc2ccccc2F)S(=O)(=O)c2ccc(Br)cc2)cc1 5.26%, CC1(C)C(=O)Nc2ccccc2N1C(=O)COC(=O)Cn1cnc2ccccc2c1=O 3.91% [at 56.1 µM], N#CN1CCC(NC(=O)c2ccc(F)cc2)CC1 0.796%, Cc1ccc2nc(-c3ccncc3)cc(C(=O)Nc3ccncc3)c2c1 4.27%, CCSc1nnc(NC(=O)c2cc(=O)c3cc(C)c(C)cc3o2)s1 3.68%, Oc1ccc(/C=C/c2c(F)cccc2F)c2cccnc12 -16.6%, COc1cccc(C(=O)NC2CCN(C#N)CC2)c1 1.27%, N#CN1CCC(NS(=O)(=O)c2cccc(F)c2)C1 (centres undefined) -0.0717%, CCN1CCN(c2cc(C)c3cc(NC(=O)c4cc(Cl)ccc4OC)ccc3n2)CC1 5.88%, COc1cc(F)c(S(=O)(=O)N2CCCN(S(=O)(=O)c3ccc(N)cc3)CC2)c(F)c1 2.59%

Potency, inactive and 50.1 µM (active):
Nc1ccc2c3c(cccc13)C(=O)NC2=O

Potency, active:
CSc1nnc(SCc2nc3sc(C(=O)O)c(C)c3c(=O)[nH]2)s1 22.4 µM, CN(C)C(CNC(=O)c1ccc(OCc2cn3ccccc3n2)cc1)c1ccco1 (centres undefined) 14.1 µM, O=C(CSc1nc2ccccc2c(=O)[nH]1)Nc1nc(-c2ccc(Br)cc2)cs1 12.6 µM, CC(=O)c1ccc(S(=O)(=O)N(C)CCCC(=O)N(C)Cc2ccccc2F)cc1 79.4 µM, O=C(O)CCC(=O)N(Cc1cccs1)Cc1cccs1 70.8 µM, C=CCCN(Cc1ccccc1)S(=O)(=O)c1ccccc1Br 39.8 µM, COc1ccc(-c2nn(-c3ccccc3)cc2/C=C2/SC(=S)N(CCCC(=O)O)C2=O)c(C)c1 39.8 µM, C=CC1=C(C(=O)O)N2C(=O)[C@@H](NC(=O)/C(=N\OCC(=O)O)c3csc(N)n3)[C@H]2SC1 14.1 µM, O=C(NCc1ccccn1)c1ccc2nc(-c3ccco3)c(-c3ccco3)nc2c1 8.91 µM, Cc1cc(C)c2nc(-c3ccco3)cc(C(=O)O)c2c1 3.55 µM, O=C(COC(=O)CCC(=O)c1cccs1)NCc1ccco1 22.4 µM, Cc1ccccc1Nc1nc(-c2cccnc2)cs1 100 µM, O=c1[nH]c(=S)[nH]c2[nH]c(=S)[nH]c12 8.91 µM, Cc1ccc(Cc2cnc(N)s2)o1 20 µM, COc1ccc(NC(=O)CSc2nc(NS(=O)(=O)c3ccc(C)cc3)cc(=O)[nH]2)cc1 20 µM, Cc1ccccc1NC(=O)CN1C(=O)N/C(=C\c2cccn2-c2cccc(C(=O)O)c2)C1=O 1.41 µM, CN1C(=O)/C(=C/c2ccco2)SC1=Nc1cccc(C(=O)O)c1 25.1 µM
